In the library only some 1.8% were active in any assay of this set; here they are far more common.
LYPLA1 counter = LYPLA1 inhibitors, primary screen, counter-screen for PME1 inhibitor project, biochemical, fluorescence polarization, FP-Rh probe ABPP; 320,000 compounds, 0.16% hits; Acyl-protein thioesterase 1 (Homo sapiens), O75608; AID 2174, 2009; recombinant LYPLA1; inhibition, % at 5.9 µM;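 active means inhibition above the mean of all tested compounds plus 3 SD, set per campaign, cut at about 14% in these data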;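 further: inhibitors block serine hydrolase probe labeling of LYPLA1 so polarization falls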
Target sequence (O75608 whole entry, looked up): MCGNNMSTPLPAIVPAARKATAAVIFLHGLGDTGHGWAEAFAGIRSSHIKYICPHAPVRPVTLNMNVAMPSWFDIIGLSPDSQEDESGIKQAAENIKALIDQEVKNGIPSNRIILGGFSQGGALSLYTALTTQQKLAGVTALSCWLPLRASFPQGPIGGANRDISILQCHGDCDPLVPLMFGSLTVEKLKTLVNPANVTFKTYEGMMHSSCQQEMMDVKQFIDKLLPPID
GSTO1 inh = inhibitors of recombinant GSTO1, primary screen, counter-screen for RBBP9 inhibitor project, biochemical, fluorescence polarization; inhibition, % at 5.96 µM; activity-based probe fluorescence polarization; 300,000 compounds, 1.1% hits;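 active means inhibition above the campaign mean inhibition plus 3 SD, cut at about 35% in these data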
Fam108B counter = mouse Fam108B serine hydrolase inhibitors, primary screen, counter-screen for RBBP9 inhibitor project, biochemical, fluorescence polarization; inhibition, % at 9.51 µM; 300,000 compounds, 0.33% hits; recombinant Fam108B, FP-Rh probe fluorescence polarization;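 active means inhibition above the screen mean inhibition plus 3 SD, computed separately per campaign, cut at about 18% in these data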;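 further: inhibitors lower polarization as less probe binds the enzyme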
PME-1 primary = PME-1 inhibitors via competitive probe labeling, primary screen, biochemical, fluorescence polarization, FP-Rh probe, HTS. recombinant PME-1. inhibition, % at 5.9 µM. Protein phosphatase methylesterase 1 (Homo sapiens), Q9Y570. 320,000 compounds, 0.53% hits;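 active means inhibition above the campaign mean of all compounds plus 3 SD, cut at about 26% in these data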;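 further: competitive labeling of PME-1 active site by serine hydrolase directed probe; inhibitors block probe labeling so polarization falls and inhibition rises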
Target sequence (Q9Y570 whole entry, looked up): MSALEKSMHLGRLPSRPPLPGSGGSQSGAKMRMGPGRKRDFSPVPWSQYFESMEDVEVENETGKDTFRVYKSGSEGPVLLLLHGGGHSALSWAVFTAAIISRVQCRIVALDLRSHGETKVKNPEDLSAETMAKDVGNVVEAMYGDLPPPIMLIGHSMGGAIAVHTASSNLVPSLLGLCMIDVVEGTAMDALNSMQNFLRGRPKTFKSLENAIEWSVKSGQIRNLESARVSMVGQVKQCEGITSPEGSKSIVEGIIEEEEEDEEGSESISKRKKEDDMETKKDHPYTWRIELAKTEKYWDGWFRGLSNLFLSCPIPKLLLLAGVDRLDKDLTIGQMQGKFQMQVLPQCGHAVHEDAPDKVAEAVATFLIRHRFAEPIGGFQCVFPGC
LYPLA2 inh = LYPLA2 inhibitors, primary screen, counter-screen for PME1 inhibitor project, biochemical, fluorescence polarization, FP-Rh probe ABPP. recombinant LYPLA2. inhibition, % at 5.9 µM. 320,000 compounds, 0.38% hits. AID 2177, 2009;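 active means inhibition above the screen-wide mean plus 3 SD, limit set per campaign, cut at about 26% in these data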
PAD4 inh = human PAD4 inhibitors, primary screen, biochemical, fluorescence polarization, 1536-well format | Protein-arginine deiminase type-4 (Homo sapiens), Q9UM07 | recombinant PAD4, RCA probe fluorescence polarization | inhibition, % at 6.36 µM | 330,000 compounds, 0.41% hits | AID 485272, 2010;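 active means percent inhibition above a cutoff equal to the mean of all tested compounds plus 3 SD, cut at about 15% in these data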
LYPLA2 confirm = LYPLA2 inhibitors, retest, confirmation, counter-screen for PME1 inhibitor project, biochemical, fluorescence polarization, FP-Rh probe ABPP | shares compounds with LYPLA2 inh | recombinant LYPLA2 | inhibition, % at 5.9 µM | 1,100 compounds, 72% hits | AID 2232, 2010;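 active means mean inhibition across replicates above the hit cutoff set in the primary screen, cut at about 26% in these data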;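 further: blocked labeling of the enzyme by serine hydrolase FP-Rh probe lowers polarization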
LYPLA2 ABPP = LYPLA2 inhibitors in proteome, late-stage follow-up, gel-based competitive ABPP, fluorescence, assay provider; 150 compounds, 30% hits; rhLYPLA2 in mouse brain proteome, gel ABPP FP-Rh; shares compounds with LYPLA2 inh; inhibition, % at 20 µM;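 active means inhibition of LYPLA2 enzyme probe labeling above about 50%, limit read from the data; inactive means inhibition below that limit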;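 further: loss of FP-Rh probe labeling of the LYPLA2 gel band measured as band density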
Large screens that a line does not name were inactive (follow-up assays come after a bar, where shown).

Cc1nn(-c2ccccc2)c(Cl)c1/C=N/NC(=O)c1cccc(S(=O)(=O)N2CCCC2)c1	none
CCCCn1c(N)c(N(CCOC)C(=O)CSc2ccccc2C)c(=O)[nH]c1=O	none
COc1ccc(N2CCN(C(=O)c3ccc(NC(=O)C4=CSCCO4)cc3)CC2)cc1	LYPLA2 inh 35 | LYPLA2 confirm 38
Cn1cc(C(=O)c2ccc(Cl)cc2Cl)cc1C(=O)N/N=C(\N)COc1ccc(Cl)cc1Cl	none
COc1ccccc1CNC(=O)C1CCN(S(=O)(=O)c2ccc3nc4c(c(C(=O)O)c3c2)CCCC4)CC1	none
Cc1cccc(Nc2ccc([N+](=O)[O-])cc2C(=O)O)c1	LYPLA2 inh 36 | LYPLA2 confirm 43
Cc1ccc(C2(c3ccccc3)NC(=O)N(CC(=O)NC3CCS(=O)(=O)C3)C2=O)cc1C (stereo not drawn)	none (no result: GSTO1 inh, Fam108B counter)
O=[N+]([O-])c1ccccc1/C=C\C=N\N1CCN(c2ccccc2)CC1	LYPLA2 inh 40 | LYPLA2 confirm 36
CCOC(=O)N1CCN(C(c2ccc(C(C)C)cc2)c2sc3nc(C)nn3c2O)CC1 (stereo not drawn)	LYPLA2 inh 69 | LYPLA2 confirm 67
COc1cccc(/C=N/n2c(N)c(S(=O)(=O)c3cccs3)c3nc4ccccc4nc32)c1OC	none
CS(=O)(=O)c1ccccc1-c1nnc(NC(=O)Cc2ccccc2)o1	none
COc1ccccc1N1CCN(C(=O)C2CCN(S(=O)(=O)c3ccccc3F)CC2)CC1	none (no result: GSTO1 inh, Fam108B counter)
CCOCc1c(C(=O)OCC(=O)NCc2ccc(F)cc2)oc2ccccc12	none (no result: GSTO1 inh, Fam108B counter)
CCN(CC)C(=O)c1ccc(S(=O)(=O)N2CCC(c3nc4ccccc4s3)CC2)cc1	LYPLA2 inh 27 | LYPLA2 confirm inactive
O=[N+]([O-])c1cccnc1SCc1ccccc1	LYPLA2 inh 38 | LYPLA2 confirm 49
CN(C)c1cc2c(cc1NC(=O)c1ccccc1Cl)n(C)c(=O)n2C	none
CCOc1ccc(/C=N/NC(=O)c2nnn(-c3nonc3N)c2-c2ccc(OCC)cc2)cc1	none
CCOC(=O)CSc1nc2cc3c(cc2cc1C#N)OCO3	none
CCOC(=O)N1CCN(C(=O)c2ccc(Cn3c(=S)[nH]c4cc(C(=O)OC)ccc4c3=O)cc2)CC1	LYPLA2 inh 29 | LYPLA2 confirm inactive
COc1ccc(N2CCN(C(=O)c3ccc(N4C(=O)NC5CC4(C)Oc4ccccc45)cc3)CC2)cc1 (stereo not drawn)	LYPLA2 inh 34 | LYPLA2 confirm 39
CSc1ccc(C(=O)C2CCCN(C(=O)c3cc4cc(F)ccc4[nH]3)C2)cc1 (stereo not drawn)	LYPLA2 inh 36 | LYPLA2 confirm 41
Cc1cc(C(=O)N2CCCC(N3CCN(c4cccc(C(F)(F)F)c4)CC3)C2)c(C)o1 (stereo not drawn)	LYPLA2 inh 31 | LYPLA2 confirm 41
O=C1c2ccccc2C(=O)c2c1cccc2-n1nnc2ccccc21	none
Cc1ccc(Nc2c([N+](=O)[O-])cc(C(=O)N3CC(=O)Nc4ccccc43)cc2[N+](=O)[O-])c(C)c1	LYPLA2 inh 26.7 | LYPLA2 confirm 27.7
NNC(=O)c1[nH]c(-c2ccccc2)cc1-c1ccccc1	none
O=C(c1ccc(N2CCNCC2)cc1)c1cccnc1	LYPLA2 inh 26 | LYPLA2 confirm inactive
Cc1cc(C(=O)N2CCCC(N3CCN(c4cccc(C(F)(F)F)c4)CC3)C2)nn1C (stereo not drawn)	none
O=C(CN1C(=O)CSc2ccc(C(F)(F)F)cc21)Nc1ccccc1	LYPLA2 inh 37 | LYPLA2 confirm 37
COc1cccc(-c2ccc(NC(=O)C3CCCN(Cc4cnc(N(C)C)s4)C3)cc2)c1 (stereo not drawn)	LYPLA2 inh 27.8 | LYPLA2 confirm inactive
Cc1ccc(-n2cc(S(=O)(=O)c3ccc(C)cc3)[nH]c2=O)cc1	none
Cc1ccc(NC(=O)c2sc3nc4c(c(-c5ccco5)c3c2N)CCC4)cc1	none
Nc1nc(SCCO)[nH]c(=O)c1NC(=O)c1ccc(Br)o1	none
COc1ccc(S(=O)(=O)CCC(=O)N2CCN(c3ccc([N+](=O)[O-])cc3)CC2)cc1	LYPLA2 inh 55 | LYPLA2 confirm 58 | LYPLA2 ABPP inactive
O=C(c1ccco1)N1CCN(C(=S)Nc2ccc(F)c(Cl)c2)CC1	LYPLA2 inh 65.5 | LYPLA2 confirm 68.2 | LYPLA2 ABPP inactive
O=C(c1ccc(Cn2c(=O)[nH]c3ccccc3c2=O)cc1)N1CCN(c2ccc(F)cc2)CC1	LYPLA2 inh 42 | LYPLA2 confirm 35
O=c1ccc2ccc(OCc3ccccc3)cc2o1	none
O=C(Nc1ccc(S(=O)(=O)C(F)F)cc1)c1cccc(S(=O)(=O)N2CCOCC2)c1	LYPLA2 inh 35 | LYPLA2 confirm 38
COc1ccc(N(C)S(=O)(=O)c2cccc(C(=O)OCC(=O)NCc3ccccc3OC)c2)cc1	none
Cc1ccc(S(=O)(=O)CCC(=O)N2CCN(c3ccc([N+](=O)[O-])cc3)CC2)cc1	LYPLA2 inh 39 | LYPLA2 confirm 35
CCS(=O)(=O)c1ccc(-c2cccc(NC(=O)COc3ccc(Cl)cc3)c2)nn1	none
O=C(Nc1ccc(Nc2ccncc2)cc1)c1ccc(Nc2ccnc3ccc([N+](=O)[O-])cc23)cc1[N+](=O)[O-]	LYPLA2 inh 27 | LYPLA2 confirm inactive
CC(=O)N1c2ccc(S(=O)(=O)N3CCC(C(=O)N4CCN(c5ccc(Cl)cc5)CC4)CC3)cc2CC1C (stereo not drawn)	LYPLA2 inh 92 | LYPLA2 confirm 92 | LYPLA2 ABPP 75
COc1ccccc1OC(C)C(=O)Nc1nc(-c2ccc(S(=O)(=O)N3CCOCC3)cc2)cs1 (stereo not drawn)	none
CCN1CC2=C(OC(N)=C(C#N)C2c2cccs2)/C(=C\c2cccs2)C1 (stereo not drawn)	none
CCc1ccc2c(c1)C1(NN=C(c3ccc(C)cc3)S1)C(=O)N2 (stereo not drawn)	none
O=C1CCCC(=NNC(=O)c2ccc(CN3c4cccc5cccc(c45)S3(=O)=O)cc2)C1	none (no result: LYPLA1 counter, GSTO1 inh, Fam108B counter, PME-1 primary, LYPLA2 inh, PAD4 inh) | LYPLA2 ABPP inactive
S=C(NCCCN1CCOCC1)Nc1ccc(Cl)cc1	LYPLA2 inh 27 | LYPLA2 confirm inactive
